The test system of assay [1] is rat Norepinephrine Transporter (NET), gene 83511. Kind of assay: NVS_TR_rNET: NovaScreen (NVS) Transporter Assay for rat Norepinephrine Transporter (NET) (AID 2283373). A digest of the protocol:
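Competitive radioligand displacement at the rat NET using forebrain membrane preparations, 1 h incubation, filter-based scintillation readout. Primary testing in duplicate at a single 25 uM concentration; confirmed actives retested across concentrations.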

The target of assay [2] is Estrogen receptor (Homo sapiens) (UniProt P03372). Kind of assay: OT_ERa_GFPERaERE_0120: Odyssey Thera (OT) 2-hour HeLa Transcription Induction Assay for Estrogen Receptor (AID 2283382). A digest of the protocol:
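Two-hour compound treatment of HeLa cells preceded microscopy imaging of an inducible fluorescent reporter. Image-based quantification gave one endpoint, analysed for signal increase relative to DMSO controls.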

Assay [3] has as its target human Dopamine Transporter (DAT), SLC6A3 (gene 6531) (UniProt Q01959). Kind of assay: NVS_TR_hDAT: NovaScreen (NVS) Transporter Assay for human Dopamine Transporter (DAT) (AID 2283374).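 Note: activity means loss of bound radioligand signal relative to DMSO.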 In a few lines: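 Extracted human SLC6A3 protein incubated 1 h with radioligand and test chemical; bound fraction separated on filters and counted. Single 25 uM duplicate screen preceded concentration-response follow-up; positive and negative controls on every plate.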

Assay [4] deals with Agonist Androgen Response Element (ARE), AR (gene 367) (UniProt P10275). The assay can be described thus: OT_AR_ARELUC_AG_1440: Odyssey Thera (OT) 24-hour CHO-K1 Luciferase Assay for Agonist Androgen Response Element (ARE) (AID 2283379). In a few lines: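 Luminescence increase above DMSO, read after a 24 h compound treatment of CHO-K1 cells expressing an androgen response element luciferase reporter, gives the single primary endpoint; concentration-response fitting used the positive direction.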

Assay [5] deals with Estrogen receptor beta (Homo sapiens) (UniProt Q92731). The assay can be described thus: OT_ER_ERbERb_1440: Odyssey Thera (OT) 24-hour HEK293T Protein-Complementation Assay for Estrogen Receptor-beta/-beta Homodimer (AID 2283380).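 Note: fluorescence gain from ER beta LBD homodimer complementation read by laser scanning cytometry; scored as signal increase over DMSO baseline for both agonists and antagonists.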 In a few lines:
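HEK293T cells stably expressing human ER-beta LBD (aa 310-547) PCA homodimer pair, dosed 24 h; formaldehyde-fixed, Draq5-stained. Readout: increase in nuclear (agonist) or nuclear plus cytoplasmic (antagonist) fluorescence intensity versus DMSO, gain-of-signal fitting.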

Assay [6] addresses Bile acid receptor (Homo sapiens) (UniProt Q96RI1). The assay can be described thus: OT_FXR_FXRSRC1_0480: Odyssey Thera (OT) 8-hour HEK293T Protein-Complementation Assay for Farnesoid X receptor/SRC-1 Co-activator (AID 2283383). A digest of the protocol: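 Readings were taken 8 h after dosing HEK293T cells in a split-reporter complementation format pairing FXR with SRC-1. Increased fluorescence relative to DMSO-treated wells defined activity.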

For assay [7] the target is unchanged. The assay can be described thus: OT_FXR_FXRSRC1_1440: Odyssey Thera (OT) 24-hour HEK293T Protein-Complementation Assay for Farnesoid X receptor/SRC-1 Co-activator (AID 2283384). In a few lines:
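Single endpoint, analysed for increased fluorescence against DMSO controls. HEK293T cells carrying FXR and SRC-1 linked to complementary reporter halves were exposed to chemicals for 24 h before reading.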

The target in assay [8] is human Serotonin Transporter (SERT), SLC6A4 (gene 6532) (UniProt P31645). The assay can be described thus: NVS_TR_hSERT: NovaScreen (NVS) Transporter Assay for human Serotonin Transporter (SERT) (AID 2283372). In a few lines: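 Human platelet membrane preparation; displacement of radioligand from serotonin transporter measured after 1 h by filtration and scintillation counting. Single 25 uM duplicate screen, then concentration series for actives, with DMSO as negative baseline.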

The target in assay [9] is rat Serotonin Transporter (SERT), Slc6a4 (gene 25553) (UniProt P31652). Kind of assay: NVS_TR_rSERT: NovaScreen (NVS) Transporter Assay for rat Serotonin Transporter (SERT) (AID 2283375). A digest of the protocol: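 Rat forebrain membranes were incubated with test chemical for 1 hour; radioligand binding to SERT was measured by filter-based scintillation counting. Primary screen ran in duplicate at 25 uM, with actives followed up in concentration series; DMSO served as negative control.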

SMILES strings stand for the structures. Inconclusive results are not listed. The source made the active and inactive calls. Rule for the calls: active = hit-call score of the fitted dose curve at least 0.9, where 1 is the maximum; inconclusive = response in the unintended direction; inactive = score below 0.9.

Estrogen receptor (Homo sapiens), sequence (P03372 whole entry, looked up): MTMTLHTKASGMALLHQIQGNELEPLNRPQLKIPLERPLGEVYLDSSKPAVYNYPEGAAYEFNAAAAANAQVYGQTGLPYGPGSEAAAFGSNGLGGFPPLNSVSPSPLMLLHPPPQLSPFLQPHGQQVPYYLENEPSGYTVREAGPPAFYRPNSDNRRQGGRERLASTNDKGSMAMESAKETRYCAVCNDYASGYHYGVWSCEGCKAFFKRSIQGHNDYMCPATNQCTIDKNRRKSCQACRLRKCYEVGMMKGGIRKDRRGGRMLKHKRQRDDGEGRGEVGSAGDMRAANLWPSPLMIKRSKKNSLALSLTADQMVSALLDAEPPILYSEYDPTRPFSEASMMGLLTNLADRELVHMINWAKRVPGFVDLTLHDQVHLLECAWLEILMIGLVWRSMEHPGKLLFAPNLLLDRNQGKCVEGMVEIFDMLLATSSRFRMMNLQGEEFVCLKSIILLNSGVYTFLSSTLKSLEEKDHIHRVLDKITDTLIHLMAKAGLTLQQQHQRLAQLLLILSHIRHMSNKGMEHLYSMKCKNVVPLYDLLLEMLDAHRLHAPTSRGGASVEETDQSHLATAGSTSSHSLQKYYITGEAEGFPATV
Estrogen receptor beta (Homo sapiens), sequence (Q92731 whole entry, looked up, the tested form may be a part): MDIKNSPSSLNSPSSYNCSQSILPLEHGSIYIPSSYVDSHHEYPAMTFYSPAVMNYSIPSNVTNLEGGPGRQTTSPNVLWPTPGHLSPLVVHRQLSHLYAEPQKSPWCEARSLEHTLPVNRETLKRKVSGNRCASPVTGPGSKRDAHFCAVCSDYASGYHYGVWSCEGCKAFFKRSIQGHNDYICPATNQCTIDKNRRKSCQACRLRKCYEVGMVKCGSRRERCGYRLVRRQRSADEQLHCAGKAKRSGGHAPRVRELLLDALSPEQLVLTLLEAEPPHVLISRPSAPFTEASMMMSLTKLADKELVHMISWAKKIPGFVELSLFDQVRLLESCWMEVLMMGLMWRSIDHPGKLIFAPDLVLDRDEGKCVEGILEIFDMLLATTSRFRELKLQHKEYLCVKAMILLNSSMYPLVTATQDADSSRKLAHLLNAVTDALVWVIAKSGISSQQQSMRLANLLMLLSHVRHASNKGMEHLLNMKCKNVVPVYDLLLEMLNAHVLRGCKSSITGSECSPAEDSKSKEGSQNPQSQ
Bile acid receptor (Homo sapiens), sequence (Q96RI1 whole entry, looked up): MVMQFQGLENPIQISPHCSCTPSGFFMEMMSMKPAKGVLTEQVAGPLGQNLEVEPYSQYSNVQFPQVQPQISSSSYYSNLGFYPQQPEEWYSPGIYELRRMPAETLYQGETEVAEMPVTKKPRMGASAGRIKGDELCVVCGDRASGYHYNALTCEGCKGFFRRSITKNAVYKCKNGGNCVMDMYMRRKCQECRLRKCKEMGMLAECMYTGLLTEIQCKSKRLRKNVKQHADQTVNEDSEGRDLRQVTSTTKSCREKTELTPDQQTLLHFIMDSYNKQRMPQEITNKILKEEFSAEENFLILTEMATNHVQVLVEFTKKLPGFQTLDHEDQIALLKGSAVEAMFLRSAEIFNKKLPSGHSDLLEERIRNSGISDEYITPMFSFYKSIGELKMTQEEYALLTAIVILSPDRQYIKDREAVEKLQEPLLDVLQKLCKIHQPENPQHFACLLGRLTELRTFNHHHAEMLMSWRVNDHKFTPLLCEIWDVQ
human Serotonin Transporter (SERT), SLC6A4 (gene 6532), sequence (P31645 whole entry, looked up): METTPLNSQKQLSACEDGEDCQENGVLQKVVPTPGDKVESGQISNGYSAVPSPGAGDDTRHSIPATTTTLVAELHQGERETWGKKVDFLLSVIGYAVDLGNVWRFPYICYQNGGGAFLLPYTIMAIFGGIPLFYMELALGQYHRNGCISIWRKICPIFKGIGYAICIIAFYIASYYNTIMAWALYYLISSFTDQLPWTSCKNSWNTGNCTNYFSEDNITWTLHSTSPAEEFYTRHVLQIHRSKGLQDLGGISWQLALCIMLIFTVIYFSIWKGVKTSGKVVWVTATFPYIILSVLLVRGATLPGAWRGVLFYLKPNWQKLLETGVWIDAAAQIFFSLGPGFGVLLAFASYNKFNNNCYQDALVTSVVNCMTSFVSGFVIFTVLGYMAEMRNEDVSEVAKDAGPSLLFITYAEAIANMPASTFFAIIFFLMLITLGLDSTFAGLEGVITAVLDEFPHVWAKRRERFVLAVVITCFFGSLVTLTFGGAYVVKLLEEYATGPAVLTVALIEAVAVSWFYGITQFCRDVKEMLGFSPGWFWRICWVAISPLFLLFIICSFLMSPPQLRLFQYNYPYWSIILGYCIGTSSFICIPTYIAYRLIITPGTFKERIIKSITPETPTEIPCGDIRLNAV
rat Serotonin Transporter (SERT), Slc6a4 (gene 25553), sequence (P31652 whole entry, looked up): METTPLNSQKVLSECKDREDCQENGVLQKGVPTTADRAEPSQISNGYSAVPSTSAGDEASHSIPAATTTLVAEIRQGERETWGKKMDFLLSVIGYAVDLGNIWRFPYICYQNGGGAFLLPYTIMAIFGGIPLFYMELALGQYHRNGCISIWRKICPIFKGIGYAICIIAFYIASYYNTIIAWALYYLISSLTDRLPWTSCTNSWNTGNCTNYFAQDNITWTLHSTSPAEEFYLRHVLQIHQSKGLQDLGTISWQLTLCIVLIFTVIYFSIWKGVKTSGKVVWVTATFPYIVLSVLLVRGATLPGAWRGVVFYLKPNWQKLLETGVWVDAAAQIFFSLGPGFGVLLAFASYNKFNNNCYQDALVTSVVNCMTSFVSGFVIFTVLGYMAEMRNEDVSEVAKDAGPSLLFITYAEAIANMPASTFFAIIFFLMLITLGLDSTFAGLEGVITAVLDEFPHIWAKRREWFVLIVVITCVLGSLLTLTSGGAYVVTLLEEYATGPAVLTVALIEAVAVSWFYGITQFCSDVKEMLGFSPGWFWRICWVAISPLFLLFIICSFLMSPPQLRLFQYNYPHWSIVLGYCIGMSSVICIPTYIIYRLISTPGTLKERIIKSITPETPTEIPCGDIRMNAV
Agonist Androgen Response Element (ARE), AR (gene 367), sequence (P10275 whole entry, looked up): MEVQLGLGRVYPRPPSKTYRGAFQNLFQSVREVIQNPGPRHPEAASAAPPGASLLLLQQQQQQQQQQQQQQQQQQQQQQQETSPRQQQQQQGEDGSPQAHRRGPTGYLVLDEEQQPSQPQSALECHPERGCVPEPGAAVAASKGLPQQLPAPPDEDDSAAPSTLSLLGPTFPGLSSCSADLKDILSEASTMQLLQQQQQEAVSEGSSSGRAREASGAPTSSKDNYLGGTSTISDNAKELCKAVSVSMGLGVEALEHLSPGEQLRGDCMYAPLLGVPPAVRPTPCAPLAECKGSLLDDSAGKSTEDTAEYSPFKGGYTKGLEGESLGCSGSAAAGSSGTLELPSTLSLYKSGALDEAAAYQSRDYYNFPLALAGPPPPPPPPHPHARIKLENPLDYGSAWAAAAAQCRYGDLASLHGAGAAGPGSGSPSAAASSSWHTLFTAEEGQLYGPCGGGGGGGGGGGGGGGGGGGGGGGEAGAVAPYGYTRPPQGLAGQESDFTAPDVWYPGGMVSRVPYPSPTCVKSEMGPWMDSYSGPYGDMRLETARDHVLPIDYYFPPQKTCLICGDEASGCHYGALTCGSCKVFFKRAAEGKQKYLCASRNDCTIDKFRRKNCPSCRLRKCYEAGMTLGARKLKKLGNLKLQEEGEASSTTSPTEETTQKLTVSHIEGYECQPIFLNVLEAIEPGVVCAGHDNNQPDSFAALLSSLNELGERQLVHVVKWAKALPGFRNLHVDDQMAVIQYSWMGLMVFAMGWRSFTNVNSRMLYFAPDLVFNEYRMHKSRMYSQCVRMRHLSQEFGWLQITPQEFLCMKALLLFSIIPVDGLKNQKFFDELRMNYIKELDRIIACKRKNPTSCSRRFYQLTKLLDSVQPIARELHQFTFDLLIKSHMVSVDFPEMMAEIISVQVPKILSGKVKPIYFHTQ
human Dopamine Transporter (DAT), SLC6A3 (gene 6531), sequence (Q01959 whole entry, looked up): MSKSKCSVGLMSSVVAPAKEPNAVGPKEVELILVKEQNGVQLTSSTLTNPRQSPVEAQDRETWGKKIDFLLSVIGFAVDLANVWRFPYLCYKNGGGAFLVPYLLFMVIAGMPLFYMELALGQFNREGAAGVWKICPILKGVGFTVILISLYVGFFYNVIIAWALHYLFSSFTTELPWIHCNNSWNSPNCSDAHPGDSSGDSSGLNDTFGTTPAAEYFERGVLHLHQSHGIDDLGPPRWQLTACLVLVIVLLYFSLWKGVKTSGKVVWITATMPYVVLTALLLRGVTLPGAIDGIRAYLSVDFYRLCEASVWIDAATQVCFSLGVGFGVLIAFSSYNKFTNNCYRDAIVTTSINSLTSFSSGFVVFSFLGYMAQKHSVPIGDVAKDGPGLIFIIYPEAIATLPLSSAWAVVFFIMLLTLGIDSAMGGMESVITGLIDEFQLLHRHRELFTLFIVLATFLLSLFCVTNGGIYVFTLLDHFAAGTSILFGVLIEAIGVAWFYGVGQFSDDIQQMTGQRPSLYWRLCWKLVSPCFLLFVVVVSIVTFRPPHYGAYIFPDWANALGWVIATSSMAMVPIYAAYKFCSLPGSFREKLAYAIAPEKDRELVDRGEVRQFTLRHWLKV

Take `CC[C@H]1CC[C@H](NCc2cc3c(cc2OC)[C@H]2C[C@H]2C(=O)N3C)[C@H](c2ccccc2)N1`: the half-maximal activity concentration (AC50) in assay [1] was 25 µM (active). The call in assay [2] was inactive.

As to `Oc1ccc2c(c1)-c1ccccc1C2`, the values for the AC50 in [3] and in assay [5] were 10.9 µM (active) and 11 µM (active), respectively. Besides, the molecule was called inactive in [4], in assay [6] and in assay [7].

Turning to `CCOC(=O)COc1ccc2c(c1)CC(NCC(O)c1cccc(Cl)c1)CC2` (configuration not stated), the result in [8], in assay [1] and in [2] was inactive. The AC50 is 0.124 µM (active) in assay [3] and 4.63 µM (active) in assay [9].

Regarding `CC1(C)C(=O)N(Br)C(=O)N1Br`, the molecule was classed as inactive in assay [4], in assay [5], in [6] and in assay [7].

As to `CCOc1cccc(-n2cc(C(=O)N3CCN(c4cc(C(=O)O)c5ccccc5c4)CC3)nc2-c2ccc(C)cc2)c1`, the half-maximal activity concentration (AC50) is 34.2 µM (active) in [8]; 8.21 µM (active) in assay [3]; 14.7 µM (active) in assay [9]; 11.3 µM (active) in assay [6]; 11.3 µM (active) in [7]. Moreover, the molecule was called inactive in assay [4].

In the case of `Cc1[nH]cnc1C[C@H]1CCc2c(C)c3ccccc3n2C1=O`, the AC50 was 8.03 µM (active) in [8], 8.58 µM (active) in assay [1], 11.6 µM (active) in assay [3] and 7.59 µM (active) in [9].

As to `CNCc1ccc(NC(=O)c2c[nH]c3c2C(=O)CCC3)cc1`, the figures for the AC50 in assay [3] and in assay [9] were 13.8 µM (active) and 25 µM (active), respectively. Besides, the result in assay [5] was inactive.

As for `COCCOCCOCCOC`, the molecule was classed as inactive in assay [9], in assay [6] and in assay [7].

As to `CCCCC(CC)COC(=O)c1ccc(C(=O)OCC(CC)CCCC)cc1` (configuration not stated), the outcome in [4] and in assay [6] was inactive.

Consider `CN(C)c1ccc(N=NS(=O)(=O)O)cc1`, for which the outcome in assay [4] was inactive.

Consider `O=C(O)CC(O)C(=O)O` (configuration not stated), for which the half-maximal activity concentration (AC50) in assay [3] was 4.96 µM (active).

As to `COCCOc1cc2cc(C(=O)NC3CCN(C(C)C)CC3)n(CC(=O)Nc3ccc(Cl)cn3)c2cn1`, the AC50 was 15.4 µM (active) in assay [8] and 58 µM (active) in [5].

`Nc1nc2ncc(CNc3ccc(C(=O)N[C@@H](CCC(=O)O)C(=O)O)cc3)nc2c(=O)[nH]1`: the call in assay [4] and in [5] was inactive.

For the molecule `CCOC(=O)c1ccc(C2CCC(NC[C@H](O)COc3ccc(O)c(NS(C)(=O)=O)c3)CC2)cc1` (some centres not stated), the AC50 is 14.9 µM (active) in [8]; 7.29 µM (active) in [1]; 0.321 µM (active) in assay [3]; 1.71 µM (active) in assay [9]; 28.8 µM (active) in [7].

Consider `CC(=O)OCCC(C)C`, for which the call in [3] and in assay [5] was inactive.

For `C1N2CN3CN1CN(C2)C3`, the result in assay [4], in assay [5], in assay [6] and in assay [7] was inactive.

As to `CC(C)CCCCCCCOC(=O)CCCCC(=O)OCCCCCCCC(C)C`, in assay [3], the AC50 was 25 µM (active). Besides, the molecule was classed as inactive in assay [6] and in [7].

`CC(C)=CCCC(C)CCO` (configuration not stated): the molecule was called inactive in [4] and in assay [2].

For the molecule `O=C(O)c1cccc(N(Cc2cccnc2)c2ccc(OC(F)F)c(OC(F)F)c2)c1`, the result in assay [4] was inactive.

As for `O=C(CCCCCCCCc1cccnc1)N1CCC(C=C(c2ccccc2)c2ccccc2)CC1`, the result in assay [4] was inactive. For the same molecule, in [5], the AC50 was 11.9 µM (active).

As to `CCCC(=O)OCC`, the molecule was classed as inactive in assay [3] and in [2].

Take `Cc1ccc(O)cc1`: the molecule was classed as inactive in assay [4], in assay [5], in assay [6] and in [7].

Turning to `Fc1ccccc1[C@@H](F)COC1CCC(Nc2ncnc3[nH]ncc23)CC1` (some centres not stated), the concentration at half-maximal activity (AC50) in assay [9] was 2.48 µM (active). Moreover, the molecule was called inactive in assay [4] and in [5].

In the case of `O=c1[nH]c2ccc(S(=O)CCN3CCC(Cc4ccc(F)cc4)CC3)cc2o1` (configuration not stated), the AC50 was 3.16 µM (active) in assay [3] and 0.403 µM (active) in assay [9]. Also, the outcome in [5] and in assay [2] was inactive.

Take `CCn1nc(Cc2ccccc2)cc1C1CCN(C[C@H]2C[C@H](N(C)[C@@H](C(=O)O)C(C)C)C[C@@H]2c2cccc(F)c2)CC1`: the AC50 in assay [3] was 9.06 µM (active). Also, in assay [2], the result was inactive.

With `CCCCCCc1ccc(O)cc1O`, the AC50 in assay [3] was 10 µM (active). The outcome in [9] and in assay [4] was inactive.

Consider `CCCN(C1CCN(C(=O)C2CCNCC2)CC1)[C@@H]1CCc2ccc(OC)cc2C1`, for which the AC50 is 10.3 µM (active) in assay [8] and 3.7 µM (active) in assay [9]. In assay [4], the call was inactive.

Regarding `CC/C(=C\C(=N/O)C(N)=O)C(C)[N+](=O)[O-]` (configuration not stated), the call in assay [3], in [5] and in assay [2] was inactive.

With `Cc1c(-c2cccnc2)c2ccccc2n1CCCCC(=O)O`, the molecule was classed as inactive in [6] and in [7].

With `CC(C)CCCCCCOC(=O)c1ccc(C(=O)OCCCCCCC(C)C)c(C(=O)OCCCCCCC(C)C)c1`, the outcome in [5] was inactive.

In the case of `CCOC(=O)CC(CC(=O)OCC)(OC(C)=O)C(=O)OCC`, the molecule was classed as inactive in assay [5], in [6] and in assay [7].

Consider `C=CCCCCCCCCC(=O)O`, for which the molecule was classed as inactive in [2].

Turning to `C=CC(=C)CCC=C(C)C`, the molecule was classed as inactive in assay [2].

As for `CCCCCCCCCCCCCCCO`, the molecule was called inactive in [6].

With `O=P(OC(CCl)CCl)(OC(CCl)CCl)OC(CCl)CCl`, the molecule was called inactive in [2].

As for `COC(=O)c1c(Cl)c(Cl)c(C(=O)OC)c(Cl)c1Cl`, the outcome in [2] and in [7] was inactive. Also, the half-maximal activity concentration (AC50) in [6] was 72.2 µM (active).

As to `O=C1CCCCCN1`, the molecule was classed as inactive in assay [5], in [6] and in [7].

`CC[C@H](C)C(=O)O[C@H]1C[C@@H](C)C=C2C=C[C@H](C)[C@H](CC[C@@H]3C[C@@H](O)CC(=O)O3)[C@H]21`: the molecule was classed as inactive in assay [2]. Moreover, the concentration at half-maximal activity (AC50) is 32 µM (active) in assay [6] and 34.8 µM (active) in [7].

The values are drawn from PubChem BioAssay (EPA / NIEHS).
